Assay outcomes as filed in PubChem.
Sampled rows, rich in hits. Any-hit rate of the full collection: about 1.4%.
IL2 activator: activators of IL-2 | IL-2 activation reporter assay, cell-based qHTS; stimulated with anti-CD3/CD4/CD28 beads; in transgenic mouse T cells | activation, % (series mostly up to about 46 µM) | actives 0.065% (n = 360,000) | AID 652025; in the data active = activation above about 50%; inconclusive = mostly about 30% to 49%; note: 0% is about no effect
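Readout is EGFP and DsRed signal by fluorescent plate cytometry after 18 h at 37 degrees C. Transgenic mouse T cells (750/well) received compound for 60 min before bead stimulation (anti-CD3, anti-CD4, anti-CD28); memory T cells served as non-tolerant control.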
BRCA1 expr act: BRCA1 expression activation; actives 1.1% (n = 380,000); Potency, µM (highest dose often 46.1 µM), without a hit: at the top dose activation, usual class: activators; MCF7-BRCA1-FFLuc reporter, luminescence, 48 h; response scale: scaled: vehicle 0%, 10 µM genistein 100%; AID 624202; note: potency is the fitted concentration of half-maximal effect; nearly all actives have a fitted effect of over 80% in size
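Activators of BRCA1 expression were detected as increased firefly luciferase luminescence in engineered MCF7 cells after 48 h compound incubation. Signals were scaled to genistein 10 microM as full activation.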
p53 reactivator: restores transcriptional activity of mutant p53 | H1299 p53-A138V BP100-luciferase reporter, luminescence, 24 h | Potency, µM (top dose mostly 92.2 µM), for inactives: top-dose activity change, positive = activation, actives largely listed as activators | actives 0.063% (n = 320,000); note: potency is the fitted concentration of half-maximal effect; % of control where 0% means no effect; nearly all actives have a fitted effect of over 45% in size
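p53-null H1299 cells stably carrying temperature-sensitive p53-A138V and a BP100-luciferase reporter were pinned with compounds (4-point, 1:5 series) and held 24 hrs at 37 deg C. Luminescence was read 10 min after detection reagent.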
TCR activator: T cell receptor activation; primary human leukocytes, anti-CD3, IL-2 HTRF, 48 h; Potency, µM (titrated, usually from 9.22 µM), for the others: top-dose activation of IL-2 secretion, hits mostly activators; 330,000 tested, under 10 active; note: % of control where 0% means no effect
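IL-2 produced over 48 hr by a-CD3 bead-stimulated primary human leukocytes exposed to compounds was detected with a homogeneous time-resolved FRET immunoassay, 665nm acceptor signal after 320nm excitation.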
uPA generation: inhibitors of cell surface uPA generation; cell surface uPA generation assay, qHTS; Potency, µM (top dose mostly 38.3 µM), for inactives: at the highest dose activity change, negative = inhibition, most hits filed as inhibitors; actives 0.31% (n = 330,000); active = well fitted inhibition curve with a large enough effect; inconclusive = small, poorly fitted or top-dose-only effect; inactive = no such curve, though single readings can be large or run the other way; tested in mouse RAW 264.7 cells; note: potency is the fitted concentration of half-maximal effect; % is set by controls: 0 for no effect and ±100 for the full control effect; nearly all actives have a fitted effect of over 55% in size
The depositor's hits bear a star; ? = inconclusive; nt = no result shown; [ ] = remark or other dose. Unless noted, calls come from the whole dose curve; as a rule, active = well fitted curve in the direction sought with a large enough effect; inconclusive = small, poorly fitted or top-dose-only effect, or another doubt; inactive = no such curve, though single readings can be large; an effect the other way counts as inactive or inconclusive.

SMILES	IL2 activator	BRCA1 expr act	p53 reactivator	TCR activator	uPA generation
Cc1nc2c3cc(F)ccc3n(Cc3ccc(F)cc3)c2s1	-5	-33%	4%	2%[46.1 µM]	3.5µM*
Nc1ccc(-c2nc3ccc([N+](=O)[O-])cc3[nH]2)cc1	-4	2µM*	?	4%[46.1 µM]	-3%
Oc1ccc(Nc2ncnc3ccccc23)cc1	0	17%	nt	nt	?
Cc1ccc(/C=N/N2CCN(c3ccccc3)CC2)cc1	-3	13µM*	-13%	-4%	1%
COc1ccccc1CNS(=O)(=O)c1cc(Br)cc2c1N(C(=O)C1CC1)CC2	nt	-6%	nt	nt	nt
CCCCc1nc2ccccc2n1CC(=O)N(COCC)c1c(C)cccc1CC	nt	-16%	nt	nt	nt
Cc1cc(C(=O)COC(=O)c2ccc(O)cc2)c(C)n1Cc1ccco1	-2	2.8µM*	?	-2%[46.1 µM]	-20%
O=C(/C=C/c1ccc(Cl)cc1Cl)Nc1ccncc1	0	16%	19%	1%[46.1 µM]	1%
Cc1cccc(/C=N/N2CCN(c3ccccc3)CC2)c1	0	?	?	-8%[46.1 µM]	5%
CC(C)=CCC/C(C)=C/CNC(=O)C[C@H]1C[C@H](C(=O)N2CCOCC2)[C@@]2(C)c3[nH]c4cc(CCC(=O)N(C)C)ccc4c3CCN2C1=O	-1	-53%	-4%	3%[46.1 µM]	10µM*
COc1ccc(Cc2nc3ccc(C(=O)NCCCSC)cc3o2)cc1OC	0	13µM*	nt	-1%	14%
Nn1c(SCc2cccc(F)c2)nnc1-c1cccnc1	-1	0%	9%	-3%	4%
CNc1nc(-c2ccccc2)c(-c2ccccc2)s1	nt	0%	nt	nt	nt
COc1cccc(/C=N/Nc2nc3ccccc3[nH]2)c1OC	1	7.9µM*	6%	3%	-10%
Cn1cc(CN2CCC(n3nccc3NC(=O)c3ccccc3Cl)CC2)c2ccccc21	-5	-61%	2%	-11%	9%
Cc1ccc(Nc2nc(C)nc(N)c2S(=O)(=O)c2ccccc2)cc1	nt	14%	nt	nt	nt
CN(C)c1ccc(C=C2C=Cc3ccccc32)cc1	-4	?	nt	0%	-8%
CC(C)c1ccc(/C=N/NC(=O)c2ccccc2Cl)cc1	0	27%	?	-1%	3.2µM*
Cc1ccc(F)cc1NC(=O)CSc1nc(-c2cccs2)cc(C(F)(F)F)n1	nt	0%	nt	nt	nt
COc1cc(C2C=C(C(=O)O)Nc3ncnn32)ccc1O (centres undefined)	nt	30%	nt	nt	nt
O=C(Nc1ccc(-c2ccc([N+](=O)[O-])cc2)cc1)c1ccccc1F	0	4%	0%	-2%	3%
O=C(CCl)N=c1sccn1Cc1ccccc1Cl	-5	-29%	-12%	1%	-5%
O=C(C1CCN(Cc2nc(-c3ccc(Cl)cc3)no2)CC1)N1CCOCC1	-2	-31%	3%	-32%	-2%
O=c1[nH]c(/C=C\c2cccnc2)c([N+](=O)[O-])c(=O)[nH]1	2	4%	0%	-1%	2%
Cc1nnc(SCc2ccccc2)nc1-c1ccccc1	-2	11µM*	nt	-3%	-12%
SMILES	IL2 activator	BRCA1 expr act	p53 reactivator	TCR activator	uPA generation
CCCn1c(NCc2cccc(OC)c2O)nc2ccccc21	0	6.3µM*	16%	-3%[46.1 µM]	5%
COc1ccc(C(C)NC(=O)Nc2ccc(C(C)=O)cc2)cc1OC (centres undefined)	-1	11µM*	11%	-7%	-24%
COc1cc2nc(N3CCOCC3)nc(NC3CCN(Cc4ccccc4)CC3)c2cc1OC	nt	-6%	nt	nt	nt
COc1ccc(CNc2nc(-c3ccccc3)nn2C(=O)c2cccs2)cc1	2	44%	2%	5%	nt
COc1cccc(-c2ccc(-c3noc(-c4cccs4)n3)c(OC)n2)c1	0	57%	16%	16%	-1%
COc1ccc(/C(N)=N/OC(=O)Cc2cccs2)cc1OC	-3	41%	?	-2%[46.1 µM]	1%
COC(=O)[C@@]1(Cc2ccccc2)[C@@H]2C(=CC(=O)[C@H]2CC(=O)C(=O)N(C)C)CN1C(=O)c1ccccc1	0	-50%	-18%	1%	2.8µM*
CC1CCc2c(sc(NC(=S)NC(=O)c3ccccc3)c2C#N)C1 (centres undefined)	-4	11µM*	12%	0%	0%
O=C(O)C=C1CCN(c2ncc(C(F)(F)F)cc2Cl)CC1	-3	11µM*	4%	nt	-2%
O=c1c(Br)c(N2CCCC2)cnn1-c1ccccc1	0	?	?	3%[46.1 µM]	-4%
CCCCC(CC)CNC(=O)CCCCCn1c(=O)[nH]c2ccsc2c1=O (centres undefined)	nt	-27%	nt	nt	nt
CCOC(=O)c1c(C)[nH]c(C)c1S(=O)(=O)N(C)CC(=O)Nc1ccc(C)c(N(C)C)c1	nt	-6%	nt	nt	nt
COc1cc(OC)c(/C=C/c2ccc3ccccc3[n+]2C)c(OC)c1	nt	-70%	nt	nt	nt
Clc1ccc(/C=N/Nc2ccccn2)cc1	-4	88%	24%	-3%	0%
CC1CCCN(c2ccc(C(=O)NCc3cccs3)cn2)C1 (centres undefined)	0	10µM*	?	-4%[46.1 µM]	-17%
CC(C)CCn1c(=O)c2cccnc2n(CC(=O)Nc2ccc(F)cc2)c1=O	nt	-7%	nt	nt	nt
CCCCOC(=O)Nc1ccc(C(C)C)cc1	-1	11µM*	?	-6%[46.1 µM]	9%
COc1ccc(OC)c(S(=O)(=O)NCCc2sc(-c3cccnc3)nc2C)c1	nt	-1%	nt	nt	nt
CC(=O)Nc1ccc(NC(=O)CN2C(=O)CC(c3ccco3)Sc3ccccc32)cc1 (centres undefined)	nt	-11%	nt	nt	nt
Cn1nnnc1Sc1ncnc2scc(-c3ccccc3Cl)c12	-1	-49%	-41%	3%	10µM*
COc1cc(CN(C(=O)COc2ccc(Br)cc2)c2ccccn2)cc(OC)c1OC	nt	0%	nt	nt	nt
O=C(Cn1ccsc1=NC(=O)C(F)(F)F)c1ccccc1	-2	7.9µM*	19%	4%	-1%
O=C(Nc1nc2cc3c(cc2s1)OCO3)C1=COCCO1	0	-71%	7%	-5%	2µM*
Clc1ccccc1/C=C/c1nc(-c2cccnc2)no1	-3	?	24%	-28%	-17%
Cc1ccc2c(c1)C(=O)C(=O)N2CCOc1ccccc1	-4	-9%	15%	4%	-2%
SMILES	IL2 activator	BRCA1 expr act	p53 reactivator	TCR activator	uPA generation
Cc1ccc(SCc2cn3cc(Cl)ccc3n2)cc1	0	10µM*	16%	1%	-2%
COc1ccc2oc(C(=O)N(C)Cc3ccc(OC(F)F)cc3)c(C)c2c1	-1	48%	-6%	-3%	-2%
Cc1cc(C)cc(C(=O)N(Cc2nc(-c3ccc(Cl)cc3)no2)C(C)C)c1	nt	4%	nt	nt	nt
COc1ccccc1/C=C/C(=O)Nc1ccc2c(c1)OCCO2	-1	-33%	?	1%[46.1 µM]	4µM*
O=S(=O)(c1ccccc1)n1ccc(-c2cnc(-c3ccccc3)s2)n1	2	7.9µM*	18%	-1%	-1%
COc1ccc(/C=C2/SC(=S)N(CCCC(=O)Nc3ccc(O)cc3)C2=O)cc1OC	85*	-69%	-4%	12%	?
CC1(C)CC(=O)C=C(c2ccc(-c3ccccc3)cc2)C1=O	-1	13µM*	nt	nt	nt
O=C(c1ccccc1)N1CCC(=O)N1c1ccccc1	0	-7%	-1%	-1%	1%
O=C(CSc1nc2nn(-c3ccccc3)c(=O)c-2c2n1CCCCC2)c1ccc(O)c(O)c1	0	-25%	28µM*	-3%	-4%
O=C(Nc1ccc(Cl)cn1)c1cccc2ccccc12	0	0%	9%	4%	8.9µM*
